Results reported in PubChem BioAssay AID1159580 (chemical genetic matrix, 2015).
About 2,000 (36%) of roughly 5,500 compounds were called active. Roughly 18% stayed inconclusive and do not appear here. No stated cut-off is given here; in the data, active means normalized growth mostly below about 0.91 (no sharp cut-off); inconclusive means no clear call, values can overlap the other calls; inactive means mostly above about 0.92. Some of the results follow.

Assay: chemical genetic growth profiling, strain panel (AID 1159580);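 further: tested at 20 µM; growth read once vehicle control cultures reached saturation at 30 °C; 1 = growth at the plate median or of vehicle wells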
Conditions: S. cerevisiae deletion strains, growth OD

Measured: normalized growth

CC(=O)c1ccc2c(c1)N(CCCN(C)C)c1ccccc1S2
inactive: locus YAL021C, strain ccr4, stronger effect = lower value 0.962 | locus YAL026C, strain drs2, stronger effect = lower value 0.981 | locus YAL030W, strain snc1, stronger effect = lower value 1 | locus YBL061C, strain skt5, stronger effect = lower value 0.992 | locus YBR009C, strain hhf1, stronger effect = lower value 1 | locus YBR023C, strain chs3, stronger effect = lower value 1.01 | locus YBR171W, strain sec66, stronger effect = lower value 0.988 | locus YBR231C, strain swc5, stronger effect = lower value 0.994 | locus YBR279W, strain paf1, stronger effect = lower value 0.988 | locus YCL011C, strain gbp2, stronger effect = lower value 0.976 | locus YCL016C, strain dcc1, stronger effect = lower value 0.995 | locus YCL061C, strain MRC1, stronger effect = lower value 0.983 | locus YCL069W, strain vba3, stronger effect = lower value 0.988 | locus YCR088W, strain abp1, stronger effect = lower value 0.978 | locus YDL005C, strain med2, stronger effect = lower value 0.989 | locus YDL040C, strain nat1, stronger effect = lower value 0.99 | locus YDR001C, strain nth1, stronger effect = lower value 0.983 | locus YDR069C, strain doa4, stronger effect = lower value 0.99 | locus YDR137W, strain rgp1, stronger effect = lower value 1.09 | locus YDR159W, strain sac3, stronger effect = lower value 1.01 | locus YDR195W, strain ref2 1 | locus YDR297W, strain sur2, stronger effect = lower value 0.984 | locus YDR334W, strain swr1, stronger effect = lower value 0.959 | locus YDR335W, strain msn5, stronger effect = lower value 0.968 | locus YDR392W, strain spt3, stronger effect = lower value 0.994 | locus YEL003W, strain gim4, stronger effect = lower value 0.986 | locus YEL037C, strain rad23, stronger effect = lower value 0.939 | locus YEL061C, strain CIN8 (second series), stronger effect = lower value 0.984 | locus YER015W, strain faa2, stronger effect = lower value 0.98 | locus YER016W, strain bim1, stronger effect = lower value 0.989 | locus YER111C, strain swi4, stronger effect = lower value 0.994 | locus YER155C, strain BEM2 (second series), stronger effect = lower value 0.995 | locus YFR010W, strain ubp6, stronger effect = lower value 0.974 | locus YGL167C, strain pmr1, stronger effect = lower value 0.987 | locus YGL173C, strain kem1, stronger effect = lower value 0.973 | locus YGL227W, strain vid30, stronger effect = lower value 0.991 | locus YGL240W, strain doc1, stronger effect = lower value 1 | locus YGL253W, strain hxk2, stronger effect = lower value 0.993 | locus YHR013C, strain ard1, stronger effect = lower value 0.947 | locus YHR027C, strain rpn1, stronger effect = lower value 0.986 | locus YHR030C, strain SLT2, stronger effect = lower value 0.966 | locus YHR079C, strain IRE1, stronger effect = lower value 0.963 | locus YHR142W, strain chs7, stronger effect = lower value 0.943 | locus YJL092W, strain hpr5, stronger effect = lower value 0.934 | locus YJL095W, strain BCK1 (second series), stronger effect = lower value 1 | locus YJL095W, strain BCK1, stronger effect = lower value 1 | locus YJL115W, strain asf1, stronger effect = lower value 0.974 | locus YJL129C, strain trk1, stronger effect = lower value 0.981 | locus YJL154C, strain vps35, stronger effect = lower value 0.987 | locus YJL164C, strain tpk1, stronger effect = lower value 0.99 | locus YJL166W, strain qcr8, stronger effect = lower value 0.997 | locus YJL187C, strain SWE1, stronger effect = lower value 0.998 | locus YJR066W, strain TOR1, stronger effect = lower value 0.923 | locus YKL160W, strain elf1, stronger effect = lower value 0.976 | locus YKR026C, strain gcn3, stronger effect = lower value 0.979 | locus YKR091W, strain srl3, stronger effect = lower value 0.992 | locus YLL001W, strain dnm1, stronger effect = lower value 0.973 | locus YLL026W, stronger effect = lower value 0.996 | locus YLL041C, strain sdh2, stronger effect = lower value 0.98 | locus YLR027C, strain aat2, stronger effect = lower value 0.995 | locus YLR113W, strain HOG1, stronger effect = lower value 0.995 | locus YLR221C, strain rsa3, stronger effect = lower value 0.979 | locus YLR258W, strain gsy2, stronger effect = lower value 0.995 | locus YLR262C, strain YPT6 (second series), stronger effect = lower value 1.06 | locus YLR320W, strain mms22, stronger effect = lower value 1.01 | locus YLR342W, strain FKS1, stronger effect = lower value 0.99 | locus YLR357W, strain rsc2, stronger effect = lower value 1.01 | locus YLR370C, strain arc18, stronger effect = lower value 0.984 | locus YLR384C, strain iki3, stronger effect = lower value 0.987 | locus YML120C, strain ndi1, stronger effect = lower value 0.969 | locus YMR058W, strain fet3, stronger effect = lower value 0.967 | locus YMR125W, strain sto1, stronger effect = lower value 1.02 | locus YMR129W, stronger effect = lower value 0.991 | locus YMR205C, strain PFK2, stronger effect = lower value 1.02 | locus YMR231W, strain pep5, stronger effect = lower value 0.996 | locus YNL071W, strain lat1, stronger effect = lower value 0.995 | locus YNL183C, strain NPR1, stronger effect = lower value 0.947 | locus YNL209W, strain ssb2, stronger effect = lower value 0.99 | locus YNL248C, strain rpa49, stronger effect = lower value 0.956 | locus YNL322C, strain KRE1 (second series), stronger effect = lower value 0.987 | locus YNR049C, strain mso1, stronger effect = lower value 0.989 | locus YOR001W, strain rrp6, stronger effect = lower value 0.975 | locus YOR070C, strain gyp1, stronger effect = lower value 0.992 | locus YOR080W, strain dia2, stronger effect = lower value 0.983 | locus YOR083W, strain WHI5, stronger effect = lower value 0.971 | locus YOR106W, strain vam3, stronger effect = lower value 0.972 | locus YOR231W, strain MKK1, stronger effect = lower value 0.972 | locus YOR265W, strain rbl2, stronger effect = lower value 0.995 | locus YOR270C, strain vph1, stronger effect = lower value 0.958 | locus YOR290C, strain snf2, stronger effect = lower value 1.02 | locus YPL051W, strain arl3, stronger effect = lower value 0.994 | locus YPL078C, strain atp4, stronger effect = lower value 1 | locus YPL106C, strain sse1, stronger effect = lower value 0.973 | locus YPL240C, strain hsp82, stronger effect = lower value 0.997 | locus YPL256C, strain CLN2, stronger effect = lower value 0.954
